Only some compounds are listed: those with a hit (about 7.5% of all), similar ones and a draw of the others.
ELG1 genotox: qHTS screen for small molecules that induce genotoxicity in human embryonic kidney (HEK293T) cells expressing luciferase-tagged ELG1. Potency, µM (top dose mostly 46 µM), for the others: at the top dose activity change, positive = activation, most hits filed as activators. HEK293T ELG1-luciferase reporter, luminescence, 16 h. actives 1.3% (n = 330,000); note: % of control where 0% means no effect; nearly all actives have a fitted effect of over 60% in size
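Reporter readout depends on ELG1 protein level, which increases with genetic stress. After 16 hr compound exposure at 37 °C, luciferase activity was quantified using ONE-Glo.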
FLuc counter: qHTS profiling assay for firefly luciferase inhibitor/activator using purifed enzyme and Km concentrations of substrates (counterscreen for miR-21 project) | Luciferin 4-monooxygenase (Photinus pyralis), P08659 | Potency, µM (series often up to 57.5 µM), for inactives: at the highest dose activity change, negative = inhibition, most hits filed as inhibitors | actives 6.9% (n = 360,000) | purified FLuc, Km substrates, luminescence inhibition;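 note: plate controls were vehicle for no effect and reference inhibitor for full effect; nearly all actives have a fitted effect of over 55% in size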
Target sequence (P08659 whole entry, looked up): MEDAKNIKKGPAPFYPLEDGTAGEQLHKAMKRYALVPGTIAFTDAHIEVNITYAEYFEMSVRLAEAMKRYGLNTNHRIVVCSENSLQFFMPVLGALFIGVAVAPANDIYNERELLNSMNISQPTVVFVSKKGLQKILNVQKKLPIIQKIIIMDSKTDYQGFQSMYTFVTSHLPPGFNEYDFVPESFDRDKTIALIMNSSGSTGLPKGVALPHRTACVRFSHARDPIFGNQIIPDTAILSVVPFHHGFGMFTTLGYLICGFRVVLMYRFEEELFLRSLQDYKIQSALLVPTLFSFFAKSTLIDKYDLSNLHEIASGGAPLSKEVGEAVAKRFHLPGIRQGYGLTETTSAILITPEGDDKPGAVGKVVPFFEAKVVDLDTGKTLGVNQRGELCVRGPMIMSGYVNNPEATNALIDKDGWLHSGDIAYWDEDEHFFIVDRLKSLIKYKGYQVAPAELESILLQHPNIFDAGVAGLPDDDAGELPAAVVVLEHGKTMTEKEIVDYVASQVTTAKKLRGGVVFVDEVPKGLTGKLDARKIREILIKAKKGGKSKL
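Purified P. pyralis luciferase (10nM final) with 10uM D-luciferin and 10uM ATP (Km levels) in 50mM Tris acetate pH 7.5, 10mM Mg acetate, 0.01% Tween-20, 0.05% BSA; qHTS 6-point titration, ~60 µM downward; luminescence read.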
NPC1 promoter act: qHTS Assay for NPC1 Promoter Activators | Huh7 NPC1 promoter luciferase reporter, 24 h | Potency, µM (highest dose often 9.22 µM), for inactives: at the highest dose activation, hits mostly activators | actives 2.4% (n = 320,000); note: % of control where 0% means no effect; nearly all actives have a fitted effect of over 60% in size
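Quantitative HTS used a cell-based reporter: Huh7 cells stably bearing the NPC1 promoter upstream of luciferase were treated with compounds for 24 h, and promoter activation was read as luminescence.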
SMN2 splice up: qHTS Assay for Enhancers of SMN2 Splice Variant Expression. AID 1458, 2008. actives 2.8% (n = 210,000). Potency, µM (highest dose often 46.1 µM), without a hit: at the highest dose activity change, positive = activation, actives largely listed as activators. HEK293 SMN2-luciferase splicing reporter, luminescence, 30-36 h; note: % of control where 0% means no effect; nearly all actives have a fitted effect of over 55% in size
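qHTS luciferase splicing reporter: luminescence rises when SMN2 exon 7 is included in transfected HEK293 cells. Compound exposure lasted 30-36 h at 37C, with 4.5 mM final sodium butyrate as control, followed by a ONE-Glo read.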
Luc counter: Counterscreen for Luciferase (Kinase-Glo TM) Inhibition; Luciferin 4-monooxygenase (Photuris pensylvanica), Q27757; Kinase-Glo luciferase, ATP luminescence, 8 min; Potency, µM (doses to about 38.3 µM), for inactives: at the highest dose activity change, negative = inhibition, most hits filed as inhibitors; actives 0.28% (n = 200,000); AID 1379, 2008; note: % is set by controls: 0 for no effect and ±100 for the full control effect; nearly all actives have a fitted effect of over 60% in size
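Compounds were added to a substrate mix at pH 7.2 (50 mM imidazole, 10 uM ATP, within the enzyme's linear range), followed by Kinase-Glo detection reagent; luminescence was measured after 8 minutes at ambient temperature.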
Rab9 promoter act: qHTS Assay for Rab9 Promoter Activators; Huh7 Rab9 promoter-luciferase reporter, luminescence, 24 h; Potency, µM (highest dose often 9.22 µM), inactives show at the highest dose activation, negative = inhibition, most hits filed as activators; actives 2.8% (n = 320,000); AID 485297, 2010; note: % of control where 0% means no effect; nearly all actives have a fitted effect of over 60% in size
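Huh7 reporter line, Rab9 promoter upstream of luciferase. Compound exposure 24 h at 37 °C in reduced-serum medium with 10% FBS. Read-out: luminescence.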
Starred values were filed as active, the others as inactive. Calls come from the whole dose curve; as a rule, active = well fitted curve in the direction sought with a large enough effect; inconclusive = small, poorly fitted or top-dose-only effect, or another doubt; inactive = no such curve, though single readings can be large; an effect the other way counts as inactive or inconclusive. Potency is the fitted concentration of half-maximal effect.

Screening CC1(C)OC(=O)NC1=O returned SMN2 splice up -2.9% and Luc counter -4.2%.
Screening COc1cc(-c2[nH]ncc2CN2CCSCC2)cc(OC)c1OC returned ELG1 genotox 18.3µM*, FLuc counter 2.3%, NPC1 promoter act -0.1% and Rab9 promoter act -8.4%.
CN(C)C(=O)c1cc(C(=O)c2ccc(Cl)cc2Cl)c[nH]1 was read as ELG1 genotox 15.4%, FLuc counter 15.1µM*, NPC1 promoter act inconclusive and Rab9 promoter act inconclusive.
`Cc1csc(NC(=O)c2ccc(S(C)(=O)=O)cc2)n1` gave ELG1 genotox -20.1%, FLuc counter inconclusive, NPC1 promoter act inconclusive, SMN2 splice up -16.3%, Luc counter -4.1% and Rab9 promoter act inconclusive.
`CC(C)(C)NS(=O)(=O)c1cc(C(=O)Nc2sccc2C#N)ccc1Cl` gave ELG1 genotox -6.2%, FLuc counter -18.3%, NPC1 promoter act -1.1%, SMN2 splice up -82.9%, Luc counter 2.7% and Rab9 promoter act 2.6%.
For Cc1ccc(C(=O)N2CCN(c3ccccc3Cl)CC2)cc1[N+](=O)[O-] the results were ELG1 genotox -5.9%, FLuc counter 2.9%, NPC1 promoter act -2.6%, SMN2 splice up -45.5%, Luc counter -3.6% and Rab9 promoter act 3.1%.
CC(=O)NCc1cc(Cl)c2cccnc2c1O was read as FLuc counter -1.3%, NPC1 promoter act -3.2% and Rab9 promoter act 1.3%.
`CCCOc1ccc(C(=O)NNC(=S)NC(=O)c2cc(-c3ccc(Cl)cc3)nc3ccccc23)cc1` gave ELG1 genotox -5.2%, FLuc counter inconclusive, NPC1 promoter act -9.3%, SMN2 splice up -9.3%, Luc counter -5.4% and Rab9 promoter act -6.0%.
Screening Cc1ccc(-c2noc(/C=C/c3ccccc3)n2)cc1 returned ELG1 genotox 19.1%, FLuc counter 9.53µM*, NPC1 promoter act inconclusive, SMN2 splice up inconclusive, Luc counter -4.2% and Rab9 promoter act inconclusive.
For COc1ccc(-c2nc(C(=O)O)cs2)cc1OC the results were ELG1 genotox 7.2%, FLuc counter inconclusive, NPC1 promoter act 11.9%, SMN2 splice up -9.8%, Luc counter 1.1% and Rab9 promoter act 14.7%.
COC(=O)c1c(NC(=O)C2CC2)sc(C(=O)Nc2ccccc2)c1C was read as ELG1 genotox 10.8%, FLuc counter inconclusive, NPC1 promoter act inconclusive, SMN2 splice up 1.12µM*, Luc counter -1.9% and Rab9 promoter act inconclusive.
For Cc1ccc(/C=C/C(=O)N2CCCN(C(=O)/C=C/c3ccc(C)cc3)CC2)cc1 the results were ELG1 genotox 14.2%, FLuc counter 10.7µM*, NPC1 promoter act 14.9%, SMN2 splice up inconclusive, Luc counter -0.2% and Rab9 promoter act 19.6%.
Cc1cc(Cl)c2oc(C(=O)N(CCO)Cc3ccccc3)c(C)c2c1 was read as ELG1 genotox inconclusive, FLuc counter -19.8%, NPC1 promoter act 10.8% and Rab9 promoter act 26.0%.
For CC1C(=O)NN=C1C(=O)N/N=C\c1ccc(O)cc1O (centres undefined) the results were ELG1 genotox -5.6%, FLuc counter 16.9µM*, NPC1 promoter act -3.1%, SMN2 splice up -2.6%, Luc counter -24.6% and Rab9 promoter act -3.8%.
For O=C(COc1ccc(Cl)cc1Br)Nc1ccncc1 the results were ELG1 genotox inconclusive, FLuc counter 9.53µM*, NPC1 promoter act inconclusive and Rab9 promoter act 2.3%.
`COc1ccc(NC(=O)CN(C)C(=O)c2cc(-c3ccc(Cl)cc3)nc3ccccc23)cc1` gave ELG1 genotox -42.9%, FLuc counter 23.9µM*, NPC1 promoter act 2.0% and Rab9 promoter act -1.4%.
Screening CCOC(=O)CSc1nnc(-c2ccc(OC)cc2OC)o1 returned ELG1 genotox 2.9%, FLuc counter 9.53µM*, NPC1 promoter act -0.5%, SMN2 splice up 7.1%, Luc counter -2.9% and Rab9 promoter act 1.9%.
For Oc1ccc(N=Nc2ccccc2)cc1 the results were ELG1 genotox inconclusive, FLuc counter 9.53µM*, NPC1 promoter act inconclusive and Rab9 promoter act 17.9%.
Screening CC(C)CC(=O)Nc1cccc(-c2nc3ccccc3[nH]2)c1 returned ELG1 genotox -2.0%, FLuc counter 16.9µM*, NPC1 promoter act 2.4%, SMN2 splice up inconclusive and Rab9 promoter act -5.8%.
CC=O was read as SMN2 splice up -5.5%.
For COCCn1c(SCC(=O)Nc2ccccc2)nc2c(oc3ccccc32)c1=O the results were ELG1 genotox 23.1µM*, FLuc counter 0.1%, NPC1 promoter act -6.8%, SMN2 splice up 8.5%, Luc counter 2.1% and Rab9 promoter act -4.3%.
Screening C/C(CC(=O)Nc1cc(C)ccn1)=N\NC(=O)c1cccc(C)c1 returned ELG1 genotox -13.4%, FLuc counter -17.3%, NPC1 promoter act 6.1%, SMN2 splice up 3.3%, Luc counter -4.5% and Rab9 promoter act -6.0%.
CCc1nnc(N/N=C/c2ccccc2F)n1N was read as ELG1 genotox -0.3%, FLuc counter 4.7%, NPC1 promoter act 5.1%, SMN2 splice up -36.4%, Luc counter -2.8% and Rab9 promoter act 10.5%.
`Cc1cc(/C=C2\SC(=S)NC2=O)c(C)n1-c1cccc(O)c1` gave ELG1 genotox inconclusive, FLuc counter 1.07µM*, NPC1 promoter act 2.51µM* and Rab9 promoter act 1.58µM*.
Screening Cc1cc(C)c(S(=O)(=O)NCc2cn3c(C)csc3n2)cc1C returned ELG1 genotox -5.0%, FLuc counter -3.3%, NPC1 promoter act 4.5%, SMN2 splice up 1.4%, Luc counter -3.4% and Rab9 promoter act 1.0%.
Screening O=C(CNC(=O)c1ccco1)Nc1ccncc1 returned ELG1 genotox 3.5%, FLuc counter -1.0%, NPC1 promoter act -2.0% and Rab9 promoter act -1.8%.
For O=C(CNc1cc(S(=O)(=O)N2CCOCC2)ccc1NCC1CCCO1)Nc1cccc(F)c1 (centres undefined) the results were ELG1 genotox 2.0%, FLuc counter 1.9%, NPC1 promoter act -1.1% and Rab9 promoter act 6.4%.
For CNS(=O)(=O)c1cc(-c2nnc(Nc3cc(C)ccc3C)c3ccccc23)ccc1C the results were FLuc counter -8.3% and SMN2 splice up -14.1%.
Screening CCCCN(C(=O)Cc1cccs1)c1nnc(-c2cccnc2)s1 returned ELG1 genotox 16.0%, FLuc counter 19µM*, NPC1 promoter act inconclusive, SMN2 splice up 20µM*, Luc counter -1.6% and Rab9 promoter act 28.0%.
For CC(C)Cc1nnc(NC(=O)C2=COCCO2)s1 the results were ELG1 genotox inconclusive, FLuc counter 16.9µM*, NPC1 promoter act inconclusive and Rab9 promoter act inconclusive.
COCCn1c(C)cc(C2=NNC(=Nc3ccc(OC)cc3)SC2)c1C was read as ELG1 genotox -2.0%, FLuc counter inconclusive, NPC1 promoter act -1.8%, SMN2 splice up 10.6%, Luc counter -3.6% and Rab9 promoter act inconclusive.
